Screening data (PubChem BioAssay)
Cycloheximide cs: affects cycloheximide protein synthesis inhibition readout, counter-screen | cell reporter, cycloheximide protein synthesis inhibition counterscreen | max response, % | hit rate 12% among 300,000; in the data active = max response mostly above about 13%, no sharp cut-off; inactive = mostly below about 14%; also: read at 38.3 µM for the half of the compounds with a filed dose; 0% is about no effect
Pf growth 48h: inhibits P. falciparum growth in the first generation, 48 h; P. falciparum luciferase growth in erythrocytes, 48 h; Potency, µM (titrated, usually from 28.7 µM), without a hit: at the highest dose activity change, negative = inhibition, actives largely listed as inhibitors; hit rate 5.9% among 310,000; AID 504832; also: potency is read from the fitted curve at half-maximal effect; % is scaled to controls: 0 for no effect and ±100 for the full control effect
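Read-out is firefly luciferase luminescence from an integrated reporter in P. falciparum, so falling signal marks reduced parasite growth. Infected erythrocytes were at 2% hematocrit and 0.1% parasitemia (final) in Albumax-supplemented RPMI 1640.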
Shiga toxin inh: inhibitors of Shiga toxin in Vero cells; Vero cells, Shiga toxin protein synthesis inhibition reporter; inhibition, % at 38.7 µM; hit rate 9.2% among 290,000; AID 2315; in the data active = inhibition mostly above about 28%, no sharp cut-off; inactive = mostly below about 43%; also: 0% is about no effect
HCMV inh: human cytomegalovirus inhibition; activity change, negative = inhibition, % at 57.5 µM; HFF cells, HCMV-luciferase reporter, 72 h; active compounds read low; AID 1259415; hit rate 4.5% among 410,000; in the data active = activity change below about -60%; inconclusive = no clear call, values can overlap the other calls; inactive = above about -39%; also: % is scaled to controls: 0 for no effect and ±100 for the full control effect
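Human foreskin fibroblasts infected with luciferase-reporter HCMV at MOI 1 PFU/cell, compounds at two doses. Luciferase measured 72 h post infection; normalized to buffer-only basal and Salinomycin (10uM) controls.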
Pf growth 96h: inhibits malaria parasite growth, 96 h; AID 504834; hit rate 6.9% among 320,000; Potency, µM (top dose mostly 28.7 µM), without a hit: at the highest dose activity change, negative = inhibition, usual class: inhibitors; P. falciparum luciferase reporter growth, 96 h; also: potency is read from the fitted curve at half-maximal effect; % is scaled to controls: 0 for no effect and ±100 for the full control effect
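Erythrocytes infected with luciferase-expressing P. falciparum were dispensed at 2% hematocrit and 0.05% parasitemia (final), then incubated with compounds 96 hours at 37 C in 5% CO2. Luminescence after detection reagent addition reported growth.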
Starred values were filed as active, the others as inactive; ? = inconclusive; . = not tested or not shown; + = active, no number. An excerpt weighted towards active compounds, which were near 20% of everything screened. Unless noted, calls follow the shape of the dose curve; as a rule, active = well fitted inhibition curve with a large enough effect; inconclusive = small, poorly fitted or top-dose-only effect, or another doubt; inactive = no such curve, though single readings can be large or run the other way.

SMILES | Cycloheximide cs | Pf growth 48h | Shiga toxin inh | HCMV inh | Pf growth 96h
O=C(c1ccc(-c2ccccc2)cc1)N1CCN(c2ccccc2)CC1 | 13* | 62% | 28 | 17 | 17%
COc1ccc(OC)c(C2=Nn3c(nnc3-c3cccc(OC)c3OC)SC2)c1 | -5 | . | -6 | . | .
CCN(CC)C(=O)Cn1cc(C(=O)C(=O)Nc2ccc3c(c2)OCO3)c2ccccc21 | . | . | . | 11 | .
Cc1ccc(S[C@@H](CCN2CC[C@H](C)CCC2=O)c2ccccc2)cc1 | -1 | ? | 8 | ? | 9.3µM*
CN(C(=O)c1ccco1)c1ccccc1C(=O)O | -2 | -39% | 6 | -12 | 7%
CCc1nnc(NC(=O)Cc2ccc(Br)cc2)s1 | -2 | -2% | -13 | -1 | 4%
CS(=O)(=O)c1ccc(CNC(=O)C2(C(F)(F)F)C/C(=C/CCO)CCCO2)cc1 (centres undefined) | -1 | . | -1 | -2 | .
CC(=O)c1cccc(Nc2nc(-c3cccnc3)cs2)c1 | 51* | 38% | 58* | 38 | ?
O=C1CN(C(=O)COC(=O)COc2ccccc2)c2ccccc2N1 | . | . | . | -27 | .
C/C(=N\NC(=O)CNC(=O)c1ccc(F)cc1)c1ccco1 | -1 | -18% | 6 | -27 | ?
COc1ccc(/C=N/Nc2nnc(Cc3ccc(OC)c(OC)c3)c(=O)[nH]2)cc1 | 5 | 9% | -7 | -68* | ?
CCc1nc2nc(C)cc(Nc3cc(Cl)ccc3OC)n2n1 | . | . | . | -4 | .
COc1cccc(-c2cc(C(=O)N3CCN(c4ncccn4)CC3)c3ccccc3n2)c1 | 19* | ? | 59* | 67 | -23%
O=C(NCc1ccccc1CN1CCCC1)c1cc2ccccc2o1 | . | ? | . | 34 | ?
CCCN1CCN(c2ncnc3sc(C(=O)Nc4ccc(OC(F)(F)F)cc4)c(C)c23)CC1 | . | . | . | 19 | .
Cc1cccnc1NC(=O)c1ccc([N+](=O)[O-])o1 | 1 | ? | 2 | -76* | ?
O=C(NCCCSc1ccccc1)c1cnc(Cl)c(Cl)c1 | -8 | 13% | 22 | 4 | 20%
COc1ccccc1CNC(=O)Cc1ccc(Br)cc1 | 35* | ? | + | -3 | 16%
COCCn1c(CN(C)Cc2ccccc2)nc2c1c(=O)n(C)c(=O)n2C | -6 | . | -20 | -6 | 5.9µM*
Cc1ccccc1NC(=O)CN(C)S(=O)(=O)c1ccc2c(c1)n(C)c(=O)c(=O)n2C | -2 | ? | -3 | -5 | 10µM*
O=C(Nc1ccc(Cl)cc1C(=O)NCC1CCCO1)c1ccco1 (centres undefined) | -2 | -20% | 10 | 10 | .
O=C(CCn1c(=S)oc2ccccc21)Nc1ccccc1Br | -2 | ? | -2 | -21 | 4%
CCN(c1ccccc1C)S(=O)(=O)c1ccc(N2CCCCS2(=O)=O)cc1 | . | . | . | 6 | .
Cc1ccc(NC(=O)CSc2nnc(Cn3c(=O)sc4ccccc43)n2C)cc1Cl | -2 | 8% | 7 | 4 | 11%
Cc1ccc(C2=N/C(=C\N(C)C)C(=O)O2)cc1 | 40* | . | 75* | 41 | 114%
SMILES | Cycloheximide cs | Pf growth 48h | Shiga toxin inh | HCMV inh | Pf growth 96h
O=C(O)C1CCC(c2ccc(-c3ccccc3)cc2)CC1 (centres undefined) | 73* | 59% | 116* | 56 | -7%
Cc1cc2ccccn2c1C(C[N+](=O)[O-])c1ccc(N(C)C)cc1 (centres undefined) | 6 | ? | 28 | 84 | ?
Cc1cc(C(=O)COC(=O)Cc2n[nH]c(=O)c3ccccc23)c(C)n1-c1ccc2c(c1)OCO2 | 2 | 6.6µM* | -15 | -21 | ?
COc1ccccc1CN1CCNC(=O)C1CC(=O)NCCc1cnccn1 (centres undefined) | -2 | 40% | -6 | -25 | 3%
O=c1c2ccccc2nc(SCc2cc([N+](=O)[O-])cc3c2OCOC3)n1-c1ccccc1 | -1 | 19% | -7 | 47 | 58%
Cc1ccc(-c2c(C(=O)Nc3ccc(F)c(F)c3)oc(=O)c3ccccc23)cc1 | . | . | . | 4 | .
COC(=O)[C@@]1(Cc2ccc(F)cc2)[C@@H]2[C@@H](CC(=O)[C@H]2CC(=O)C(=O)N(C)C)CN1C(=O)c1ccccc1 | -4 | -23% | -3 | . | 9.3µM*
CC(=O)c1cn(CCCOc2ccccc2)c2ccccc12 | 21* | ? | 21 | -13 | 15%
c1ccc2c(-c3cn4ccccc4n3)c[nH]c2c1 | 43* | ? | 142* | . | ?
COc1ccc(O)c(/C=N/NC(=S)Nc2cccc(S(=O)(=O)N(C)C)c2)c1 | 18* | 4.1µM* | 13 | 27 | 4.7µM*
COCCN(C(=O)COC(=O)C(c1ccccc1)c1ccccc1)c1c(N)n(Cc2ccccc2)c(=O)[nH]c1=O | . | 10µM* | . | 14 | 7.4µM*
CCOc1ccc(NC(=O)c2c(NC(=O)CNCCN3CCOCC3)sc3c2CCC3)cc1 | 12 | 0.33µM* | 5 | ? | 6%
Cc1ccc(C)c(OCc2cc(C(=O)N3CCNC(=O)C3)no2)c1 | 15 | -3% | 7 | 0 | 24%
CN1C(=O)C(C(Nc2ccccc2)c2ccc(Br)cc2)c2ccccc21 (centres undefined) | . | . | . | 49 | .
Cc1ccc(NC(=O)CCNC(=O)c2ccccc2Cl)cc1S(=O)(=O)N1CCOCC1 | . | -5% | . | 12 | ?
CC(=O)Nc1ccc(-c2cn3c(n2)SCC3)cc1 | 32* | 81% | 28 | 74 | 84%
COc1ccc(CC(=O)Nc2cccc(C)n2)cc1OC | -2 | 12% | 2 | -20 | 19%
COc1cccc(/C=N/NC(=S)Nc2cccc(S(=O)(=O)N(C)C)c2)c1 | 11 | ? | 24 | 0 | 3%
Cc1cc(Cl)cc2sc(NC(=O)c3ccco3)nc12 | 51* | 137% | 50* | . | 421%
O=C(c1ccco1)N1CCCC(c2nc3c(nnn3Cc3cccc(Cl)c3)c(=O)[nH]2)C1 (centres undefined) | -7 | ? | -8 | 6 | 52%
COc1ccc(Cn2c(SCC(=O)NCc3ccco3)nc3ccsc3c2=O)cc1 | 17* | 13µM* | -40 | 19 | 0%
CCCCOc1ccc(S(=O)(=O)N2CCCCC2)cc1 | 5 | 2% | -11 | -18 | 3%
N#CCSc1nc2c(sc(=S)n2Cc2ccco2)c(=O)n1-c1ccc(F)cc1 | -3 | ? | -2 | -107* | ?
CC1CCN(S(=O)(=O)c2ccc(NC(=O)[C@@H]3CCCN3C(=O)c3cccs3)cc2)CC1 | . | ? | . | -3 | ?
Cc1cccc(-n2nnnc2S(C)(=O)=O)c1 | . | . | . | -108* | .
CCOC(=O)c1sc(NC(=O)c2ccco2)c(C#N)c1C | -4 | 33% | -14 | -2 | 11%
O=S(=O)(Oc1ccc(Cl)cc1)c1ccccc1 | 21* | . | 21* | . | .
O=C(COC(=O)/C=C/c1ccc(C(F)(F)F)cc1)NCCC1=CCCCC1 | -2 | 13% | 2 | 7 | 19%
O=C(N/N=C/c1ccncc1)c1ccccc1 | 21* | 22% | 55* | ? | 52%
COc1ccc(Cl)cc1C(=O)NCc1nc(-c2cccc(C)c2)no1 | . | . | . | -27 | .
